From PubChem BioAssay (Tox21)
Records with an inconclusive call do not appear. Activity calls are given as the source filed them. Unless noted, calls follow the shape of the full dose curve.

Tests used:
[1] = Nuclear factor erythroid 2-related factor 2/antioxidant responsive element (Nrf2/ARE) small molecule agonists: qHTS cell viability counter screen in human keratinocytes (AID 1919968; active = well fitted curve in the direction sought with a large enough effect in the repeat runs; an effect the other way counts as inactive or inconclusive; also: nearly all actives have a fitted effect of over 55% in size)
In short: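 Measured as CellTiter-Fluor fluorescence, this readout tracks cytotoxicity in the same wells as the ARE-luciferase screen. HaCaT reporter cells (1,500/well) received compounds after a 5 h pre-incubation and were exposed for 23 h.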

[2] = Nuclear factor erythroid 2-related factor 2/antioxidant responsive element (Nrf2/ARE) small molecule agonists: luciferase reporter gene qHTS assay in human keratinocytes (AID 1919969); also: nearly all actives have a fitted effect of over 35% in size
[3] = target: Gonadotropin-releasing hormone receptor (Homo sapiens) (UniProt P30968); assay: Human gonadotropin-releasing hormone receptor (GnRHR) small molecule agonists, calcium flux assay in GnRHR-HEK293 cells (AID 1920063); also: nearly all actives have a fitted effect of over 35% in size
In short: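 Fluorescence kinetics (480 nm excitation, 540 nm emission; 3 min, 1 s steps) report calcium mobilisation in human GnRHR-HEK293 cells in agonist mode. Dye incubation: 1 h, 37 C.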

[4] = target: KiSS-1 receptor (Homo sapiens) (UniProt Q969F8); assay: Human kisspeptin (KISS1R) small molecule agonists, calcium flux assay in KISS1R-HEK293 cells (AID 1920064; active = well fitted curve in the direction sought with a large enough effect in the repeat runs; an effect the other way counts as inactive or inconclusive)
In short: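 Measures KISS1R agonism through calcium-sensitive dye fluorescence in stably transfected HEK293 cells, read for 3 min after pin-tool compound delivery; 15-point titrations in triplicate.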

[5] = G protein-coupled receptor (GPCR) small molecule agonists, calcium flux assay: HEK293 wild type cell line counter screen (AID 1920065)
In short: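 Readout: fluorescence at 480 nm excitation/540 nm emission, sampled at 1 s intervals for 3 min. Cells had been cultured 18 h, then dye-loaded 1 h at 37 C before compound or ATP addition.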

[6] = p53 small molecule agonists, cell-based qHTS assay with human liver microsomes: qHTS cell viability counter screen (AID 1963579); also: nearly all actives have a fitted effect of over 45% in size
In short: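 HLM-supplemented (0.5 mg/mL final) and NADPH-supplemented (0.5 mg/mL final) p53RE-bla cultures, 4,000 cells per well, were dosed with compounds in DMSO for 16 h at 37 C; luminescent ATP detection (CellTiter-Glo, 30 min, room temperature) quantified surviving cells.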

[7] = p53 small molecule agonists, cell-based qHTS assay with rat liver microsomes: qHTS cell viability counter screen (AID 1963580); also: nearly all actives have a fitted effect of over 45% in size
In short: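 Viability is assessed in parallel with the p53 reporter read: HCT-116 p53RE-bla cells receive compounds plus rat microsomes and NADPH (0.5 mg/mL final apiece), incubate 16 h at 37 C, and then CellTiter-Glo luminescence is recorded.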

[8] = p53 small molecule agonists, cell-based qHTS assay: qHTS cell viability counter screen (AID 1963581); also: nearly all actives have a fitted effect of over 45% in size
In short: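 In the same plates used for the p53 bla reporter, HCT-116 cells given compounds for 16 h at 37 C received CellTiter-Glo; luminescence was recorded 30 min later at room temperature.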

[9] = target: 5-hydroxytryptamine receptor 2A (Homo sapiens) (UniProt P28223); assay: 5-hydroxytryptamine receptor 2A (HTR2A) small molecule antagonists, cell-based qHTS assay (AID 1963586); also: nearly all actives have a fitted effect of over 45% in size
In short: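 Antagonist-mode intracellular calcium assay: DOI (4 nM) added after 5 min compound pre-incubation at room temperature to dye-loaded HTR2A-CHO cells. Fluorescence followed for 3 min, sampled every second.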

[10] = target: 5-hydroxytryptamine receptor 2A (Homo sapiens) (UniProt P28223); assay: 5-hydroxytryptamine receptor 2A (HTR2A) small molecule agonists, cell-based qHTS assay (AID 1963587); also: nearly all actives have a fitted effect of over 30% in size
In short: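 CHO cells stably expressing human HTR2A, plated 18 h, loaded with calcium dye 1 h at 37 C. Agonist mode: compounds added and intracellular calcium fluorescence recorded kinetically for 2 min at 1 sec intervals.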

[11] = target: Muscarinic acetylcholine receptor M1 (Homo sapiens) (UniProt P11229); assay: Cholinergic receptor muscarinic 1 (CHRM1) small molecule antagonists, cell-based qHTS assay (AID 1963588); also: nearly all actives have a fitted effect of over 40% in size
In short: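 CHRM1-CHO calcium-flux assay, antagonist mode. Cells were seeded 18 h, dye-loaded 1 h at 37 C and given compound for 5 min at RT, then acetylcholine was added at 50nM. FDSS fluorescence was read 3 min; 15 concentrations, three runs.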

[12] = target: Muscarinic acetylcholine receptor M1 (Homo sapiens) (UniProt P11229); assay: Cholinergic receptor muscarinic 1 (CHRM1) small molecule agonists, cell-based qHTS assay (AID 1963589); also: nearly all actives have a fitted effect of over 35% in size
In short: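 Each compound was tested at 15 concentrations across three independent runs on dye-loaded CHO cells stably expressing human CHRM1, reading intracellular calcium fluorescence kinetically at 1 sec intervals.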

[13] = cAMP Responsive Elements (CRE) small molecule agonists, cell-based qHTS assay (AID 1963590)
In short: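 Cell line: CRE-bla HEK 293T; medium DMEM/10% dialyzed FBS/0.1 mM NEAA/1 mM pyruvate/25 mM HEPES; 3 h compound exposure; beta-lactamase FRET readout after 2 h substrate loading at RT.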

[14] = cAMP Responsive Elements (CRE) small molecule antagonists, cell-based qHTS assay (AID 1963591; active = well fitted inhibition curve with a large enough effect in the signal ratio in the repeat runs, not every such curve was filed as active; the % refers to the signal ratio)
In short: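 Inhibition of NKH477-driven (0.25 uM final) CRE-beta-lactamase signal in HEK293T cells, 3 h compound exposure at 37 °C, detected by FRET substrate fluorescence.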

[15] = target: Beta-2 adrenergic receptor (Homo sapiens) (UniProt P07550); assay: Adrenergic beta2 receptor (ADRB2) small molecule antagonists, cell-based qHTS assay (AID 1963592); also: series mostly up to about 92 µM; nearly all actives have a fitted effect of over 50% in size
In short: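 Cells (CHO, stable ADRB2 overexpression) incubated 18-20hr at 37C; compounds added from DMSO; agonist mix (1nM isoproterenol, 100uM IBMX, 25uM Ro-20-1724) added; 0.5hr RT; d2-cAMP and anti-cAMP-cryptate added; 1hr RT; 665/615 nm read.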

[16] = target: Beta-2 adrenergic receptor (Homo sapiens) (UniProt P07550); assay: Adrenergic beta2 receptor (ADRB2) small molecule agonists, cell-based qHTS assay (AID 1963593);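 also: CHO cells stably overexpressing human ADRB2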
In short: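 CHO cells stably over-expressing ADRB2 were plated overnight at 37C, then dosed with compounds plus a stimulation mix containing 100uM IBMX and 25uM Ro-20-1724 for 0.5hr at room temperature. cAMP was measured by HTRF competition, 1hr.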

[17] = target: D(2) dopamine receptor (Homo sapiens) (UniProt P14416); assay: Dopamine D2 receptor (DRD2) small molecule agonists, cell-based qHTS assay (AID 1963594); also: nearly all actives have a fitted effect of over 35% in size
In short: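 HEK293 cells stably expressing human DRD2, pre-treated with PDE inhibitor Ro20-1724 (0.1 mM final) and compound 10 min at room temperature, then stimulated with NKH477 (200nM […]) for 30 min. cAMP read by HTRF (665/620 nm).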

[18] = target: D(2) dopamine receptor (Homo sapiens) (UniProt P14416); assay: Dopamine D2 receptor (DRD2) small molecule antagonists, cell-based qHTS assay (AID 1963595; active = well fitted inhibition curve with a large enough effect in the signal ratio in the repeat runs, with a control signal flat; the % refers to the signal ratio)
In short: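 HEK293 cells stably expressing DRD2 were preincubated with 0.1 mM Ro20-1724, then with compound for 10 min at room temperature. Cells were stimulated with 200 nM NKH477 plus 12 nM quinpirole for 30 min, and cAMP was read by HTRF.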

Measured: Potency

Sequence of Muscarinic acetylcholine receptor M1 (Homo sapiens) (P11229 whole entry, looked up): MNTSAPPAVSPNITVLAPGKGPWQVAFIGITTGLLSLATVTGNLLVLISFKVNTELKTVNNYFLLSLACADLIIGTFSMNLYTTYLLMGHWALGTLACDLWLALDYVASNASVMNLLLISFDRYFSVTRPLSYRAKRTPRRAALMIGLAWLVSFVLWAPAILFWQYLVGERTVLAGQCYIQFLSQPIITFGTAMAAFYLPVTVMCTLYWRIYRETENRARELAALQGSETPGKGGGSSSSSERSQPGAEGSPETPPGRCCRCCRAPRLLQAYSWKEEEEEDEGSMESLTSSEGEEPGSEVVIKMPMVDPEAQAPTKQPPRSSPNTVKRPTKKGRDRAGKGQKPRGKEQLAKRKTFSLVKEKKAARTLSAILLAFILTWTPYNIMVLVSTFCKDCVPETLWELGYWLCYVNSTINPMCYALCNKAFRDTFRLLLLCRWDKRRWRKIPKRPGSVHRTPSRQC
Sequence of Gonadotropin-releasing hormone receptor (Homo sapiens) (P30968 whole entry, looked up): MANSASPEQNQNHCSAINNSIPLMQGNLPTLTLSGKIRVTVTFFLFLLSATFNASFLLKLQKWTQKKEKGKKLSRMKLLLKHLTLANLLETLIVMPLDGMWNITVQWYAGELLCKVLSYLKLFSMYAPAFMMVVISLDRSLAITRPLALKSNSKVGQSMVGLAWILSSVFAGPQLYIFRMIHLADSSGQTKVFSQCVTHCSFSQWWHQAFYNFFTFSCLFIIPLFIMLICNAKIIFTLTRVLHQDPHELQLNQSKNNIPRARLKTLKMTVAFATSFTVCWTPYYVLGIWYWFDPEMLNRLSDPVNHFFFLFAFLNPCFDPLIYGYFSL
Sequence of 5-hydroxytryptamine receptor 2A (Homo sapiens) (P28223 whole entry, looked up): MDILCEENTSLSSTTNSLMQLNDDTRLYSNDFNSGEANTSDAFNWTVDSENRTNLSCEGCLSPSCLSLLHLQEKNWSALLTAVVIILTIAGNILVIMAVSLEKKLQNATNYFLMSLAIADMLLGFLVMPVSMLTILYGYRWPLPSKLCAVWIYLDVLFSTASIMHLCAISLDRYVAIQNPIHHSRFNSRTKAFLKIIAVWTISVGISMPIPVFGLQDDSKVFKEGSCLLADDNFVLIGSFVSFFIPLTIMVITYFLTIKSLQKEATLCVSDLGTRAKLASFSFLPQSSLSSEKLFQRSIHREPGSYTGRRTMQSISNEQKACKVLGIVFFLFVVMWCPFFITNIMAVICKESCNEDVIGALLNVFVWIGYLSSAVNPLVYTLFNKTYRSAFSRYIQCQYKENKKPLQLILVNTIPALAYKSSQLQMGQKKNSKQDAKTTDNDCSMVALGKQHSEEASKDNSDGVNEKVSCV
Sequence of KiSS-1 receptor (Homo sapiens) (Q969F8 whole entry, looked up): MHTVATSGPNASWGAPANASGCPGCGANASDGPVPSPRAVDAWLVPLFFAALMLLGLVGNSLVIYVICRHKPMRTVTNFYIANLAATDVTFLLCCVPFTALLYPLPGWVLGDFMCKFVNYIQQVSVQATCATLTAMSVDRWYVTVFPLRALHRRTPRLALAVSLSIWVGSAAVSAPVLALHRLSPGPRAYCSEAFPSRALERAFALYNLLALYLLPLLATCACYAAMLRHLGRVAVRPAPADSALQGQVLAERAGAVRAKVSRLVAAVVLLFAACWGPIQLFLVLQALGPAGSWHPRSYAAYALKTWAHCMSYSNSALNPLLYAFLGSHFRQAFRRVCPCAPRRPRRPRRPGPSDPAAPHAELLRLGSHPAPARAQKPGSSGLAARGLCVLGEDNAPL
Sequence of D(2) dopamine receptor (Homo sapiens) (P14416 whole entry, looked up): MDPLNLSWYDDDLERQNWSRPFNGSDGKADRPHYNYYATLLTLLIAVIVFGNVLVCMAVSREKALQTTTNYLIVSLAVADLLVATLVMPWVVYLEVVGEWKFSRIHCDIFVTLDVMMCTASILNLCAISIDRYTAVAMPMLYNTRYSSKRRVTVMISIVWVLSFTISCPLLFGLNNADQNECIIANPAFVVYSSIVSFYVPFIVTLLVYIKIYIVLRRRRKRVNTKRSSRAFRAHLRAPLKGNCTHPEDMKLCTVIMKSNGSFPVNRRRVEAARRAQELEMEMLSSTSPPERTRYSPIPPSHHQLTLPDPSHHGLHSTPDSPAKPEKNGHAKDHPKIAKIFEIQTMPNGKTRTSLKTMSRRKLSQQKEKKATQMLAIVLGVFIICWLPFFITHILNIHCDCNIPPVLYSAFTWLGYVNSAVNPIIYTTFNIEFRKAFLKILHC
Sequence of Beta-2 adrenergic receptor (Homo sapiens) (P07550 whole entry, looked up): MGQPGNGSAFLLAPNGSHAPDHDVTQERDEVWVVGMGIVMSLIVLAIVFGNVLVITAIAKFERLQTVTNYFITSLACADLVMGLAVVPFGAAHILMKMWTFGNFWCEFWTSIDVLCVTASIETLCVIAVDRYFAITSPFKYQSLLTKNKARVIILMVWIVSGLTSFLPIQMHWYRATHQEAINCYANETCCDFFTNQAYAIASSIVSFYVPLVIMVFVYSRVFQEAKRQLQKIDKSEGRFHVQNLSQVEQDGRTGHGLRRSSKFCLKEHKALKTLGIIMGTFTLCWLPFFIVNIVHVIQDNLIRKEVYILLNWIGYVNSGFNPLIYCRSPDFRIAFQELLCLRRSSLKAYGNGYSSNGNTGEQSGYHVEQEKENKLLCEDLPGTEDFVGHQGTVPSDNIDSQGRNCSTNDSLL

CC(=O)c1ccc([N+](=O)[O-])cc1
inactive: all assays above

CC(CC=O)CCCC(C)(C)O (stereo unspecified)
not listed: [17]
inactive: all other assays above

CN(C)C(C)(C)CO
inactive: all assays above

CC(C)Cn1cnc2c1c(=O)n(C)c(=O)n2C
not listed: [17]
inactive: all other assays above

CC(CN(CCN(CC(C)OCCO)CC(C)OCCO)CC(C)OCCO)OCCO (stereo unspecified)
inactive: all assays above

CCCCCCOC(=O)CC(CC(=O)OCCCCCC)(OC(=O)CCC)C(=O)OCCCCCC
not listed: [17]
inactive: all other assays above

Cc1cc(C)c(N)cc1C
not listed: [16] | [18]
inactive: all other assays above
